Assay results reported in ChEMBL document CHEMBL4513216, “Probing the Open Global Health Chemical Diversity Library for Multistage-Active Starting Points for Next-Generation Antimalarials” (ACS Infect Dis, 2020).
Among all 68,000 compounds or so, about 2,700 (4%) showed an effect of 50% or more. What follows is part of a selection rich in strong results, with near analogues and random picks from the rest.

The compounds below were run on Plasmodium berghei (assay: Screen against P. berghei liver stage (PbLuc), transformed with Luciferase, at 2uM). Settings: tested at 2 uM.
Type: functional, HepG2

Row | SMILES | INHIBITION
1 | CCc1noc(CNCCn2cc(C)cn2)n1 | -24.75%
2 | Cc1nc(CN2CCCC(NCc3cccc4ccccc34)C2)no1 (stereo not given) | 29.54%
3 | COc1ccc(CC(C)(O)CNC(=O)NCc2cccs2)cc1 (stereo not given) | 45.62%
4 | COCC(=O)N1CCN(C(C)=O)C[C@@H]1C(=O)OC | 23.53%
5 | O=C(c1cccc(-n2cnnc2)c1)N1C[C@@H](O)[C@H](N2CCOCC2)C1 | -8.04%
6 | CC(C)n1cc(C(=O)N2CCC(n3cc(C(C)(C)C)nn3)CC2)cn1 | 22.39%
7 | O=C1C[C@H]2[C@@H](CCN2C(=O)Cc2ccccc2)N1Cc1cccnc1 | 30.4%
8 | CCc1nnc2n1CCN(C(=O)c1cc3ccccc3[nH]1)C2 | -3.06%
9 | Cn1c2ncccc2c(=O)n1CC(=O)NCCC1=CCCCC1 | 54.49%
10 | CC1CN(C(=O)c2cnn(-c3ccccn3)c2C(C)C)CC(C)(C)O1 (stereo not given) | -4.15%
11 | COCCCNC(=O)C1CCN(CC2(O)CCC(C)CC2)CC1 (stereo not given) | 54.69%
12 | O=C(NC1CC1)c1cnc(-c2noc3cc(N4CCCCC4)ccc23)s1 | 18.11%
13 | Cn1nc(CNC(=O)NCc2ccc(Cl)cc2)c2c1CCOC2 | -18.29%
14 | Cc1ccccc1CC(=O)N[C@@H]1CCC[C@@H](N2CCNC(=O)C2)[C@@H]1O | 29.06%
15 | CCN1CCn2c(-c3cccc(F)c3)cnc2C12CCN(C(C)=O)CC2 | -13.68%
16 | CCCSc1ncc(-c2nccn2CCC(N)=O)cn1 | 60.13%
17 | Cc1ccc2[nH]c(C3CCN(C)CC3)nc2c1 | -5.34%
18 | O[C@H]1CCN(CC2CC2)[C@H]1Cc1ccncc1 | 55.7%
19 | COC(=O)C1CN(CC(=O)Nc2cc(F)ccc2F)c2ccccc21 (stereo not given) | 16.95%
20 | CC(=O)N(C)CC(=O)NCC1(c2c(F)cccc2F)CCCC1 | -41.54%
21 | CCOCc1nc2c(c(NCCNC(C)=O)n1)CCN(C(C)=O)CC2 | 18.28%
22 | CC1CCCN(c2ccccc2OCC(=O)NC2CCOCC2)C1 (stereo not given) | 19.59%
23 | Cc1cc(N2CCN(c3ccc(=O)[nH]n3)CC2)nc(-c2ccncc2)n1 | -2.96%
24 | Cc1ccc(OCC2CCCN(Cc3ccc(CO)o3)C2)cc1 (stereo not given) | 69.67%

Row | SMILES | INHIBITION
25 | CC(C)c1nccn1C(C)C(=O)NC1CCOCC1 (stereo not given) | 1.1%
26 | CCN1CCN(C(=O)NCc2cc[nH]n2)CC1 | 56.02%
27 | O=C(NC1CC1)[C@H]1C[C@@H]2CCN(Cc3ccc4c(c3)OCO4)C[C@@H]2O1 | 14%
28 | Cc1oc(C(=O)O)cc1S(=O)(=O)Nc1ccc(Cl)c(F)c1 | 56.67%
29 | Cc1ccccc1OCC(=O)NCC(c1ccc(N(C)C)cc1)N(C)C (stereo not given) | 36.6%
30 | Cc1cccc(NC(=O)C2CCCN2C(=O)c2ccco2)c1C (stereo not given) | 58.53%
31 | Cc1cccc(C)c1OCC(=O)N1CCOCC1c1ncon1 (stereo not given) | 29.54%
32 | NCC1[C@H]2CN(Cc3cccc(Cl)c3)C[C@@H]12 (stereo not given in full) | 45.77%
33 | CCc1ccc(O)c(C(=O)N2CCCN(CC(=O)N(CC)CC)CC2)c1 | 46.3%
34 | CCCc1n[nH]c(=O)n1Cc1ccc(OC)cc1 | -13.14%
35 | CC(C)CN1C[C@@H]2CN(S(=O)(=O)c3cccs3)C[C@@H]2C1=O | 29.85%
36 | CCNc1ncc(C(=O)NCc2csc(-c3ncccn3)n2)cn1 | -27.47%
37 | CC(CNC(=O)c1cc(Cl)ccc1I)N1CCCC1 (stereo not given) | 10.11%
38 | CC1(C)CN(CC(F)(F)F)CCN1CC(=O)NC1CCCC1 | 37.42%
39 | CCN1CCCC(C)(C(=O)NCc2nncn2CCc2ccccc2)C1 (stereo not given) | -4.93%
40 | Nc1ncc(-c2ccc(C(F)(F)F)cc2)c(C2CCCNC2)n1 (stereo not given) | -10.58%
41 | CC1CCC(O)(CSc2nnnn2C)CC1 (stereo not given) | 4.91%
42 | CCc1ncnc2c1CCN(Cc1nccs1)CC2 | -6.83%
43 | Cn1cc(C(=O)CC2CCCN2C(=O)c2cccc3ncccc23)cn1 (stereo not given) | 51.19%
44 | Cc1ccc(C(=O)N2CCN(Cc3ccccc3)CC2)n1C | 52.17%
45 | CCn1c(N)nc2cc(C(=O)N3CCC(N4CCCC4)CC3)cnc21 | -12.08%
46 | O=C(Nc1cccnc1)[C@@H]1C[C@H]2OCC[C@H]2N(Cc2ccsc2)C1 | -83.74%
47 | CCOc1c(Br)cc(CNCCc2nnc3n2CCCCC3)cc1OC | 23.16%
48 | O=S(=O)(NCC1(c2cccs2)CCOCC1)c1cccnc1 | -0.59%

Row | SMILES | INHIBITION
49 | CN(C)C[C@@H]1CN(C(=O)c2cc(-c3ccccc3)n[nH]2)C[C@@H]1CO | -40.44%
50 | COc1cccc(C(=O)N2CCN(C(=O)CCn3ccnc3)CC2)c1 | -14.71%
51 | O=C(NCCO)Nc1ccc(Cl)cc1-n1cccc1 | -12.7%
52 | Cc1cc(F)ccc1S(=O)(=O)N1CCN(C)Cc2ccccc21 | 26.62%
53 | O=C(Nc1ccc(F)c(Br)c1)N1CCCC1 | -5.87%
54 | CN(C)CCNC(=O)c1cnc2c(c1)nc(-c1ccccc1Cl)n2C | -1.73%
55 | CCc1c(C(=O)N2CCN(C)[C@@H]3CS(=O)(=O)C[C@@H]32)[nH]c2ccccc12 | 65.3%
56 | CC(C)c1csc(NC(=O)NC2CCCN(c3cnn(C)c3)C2)n1 (stereo not given) | -20.08%
57 | CCOCCN1CCN(CC(=O)N2CCCC2)CC1CC (stereo not given) | -9.17%
58 | COCCN1CCC2(CC1)CC(c1cccnc1)C(=O)N2C (stereo not given) | 11.98%
59 | Cc1noc(C)c1C(=O)NCCN1CCN(S(C)(=O)=O)CC1 | -41.64%
60 | Cc1cccc(NC(=O)c2ccc(-n3cncn3)nn2)n1 | 55.73%
61 | CCN1CCN(c2ccc(CNC(=O)c3cc(C)on3)cn2)CC1 | 23.24%
62 | Cc1cccc(CN2CCN(C(=O)c3cnc(C)[nH]c3=O)CC2)c1 | 43.15%
63 | Cc1cc(C2CCC2)nc(N2CC(n3cccn3)C2)n1 | 52.6%
64 | CCc1nnc(Nc2cccc(C3CCCN(CC(C)(C)C)C3)n2)s1 (stereo not given) | 53.05%
65 | CC(c1ccco1)N(C)C(=O)NCCOc1ccc(C#N)cc1 (stereo not given) | -6.73%
66 | Cc1cnn(CC2CN(Cc3nccn3CC(F)(F)F)CCO2)c1 (stereo not given) | 36.64%
67 | Cc1cc(CN(C)C2CCCN(Cc3noc(C)n3)C2)on1 (stereo not given) | -2.71%
68 | CC1(C)O[C@@](C)([C@H]2CC3(CCN(c4cnccn4)CC3)CO2)CC[C@@H]1O | 4.19%
69 | Cc1cnn(CC2CN(Cc3nc(C4CC4)no3)CCO2)c1 (stereo not given) | -18.67%
70 | O=C(Nc1c(N2CCCC2)cccc1N1CCCC1)c1ccccn1 | 32.26%
